Results as given in PubChem BioAssay.
The source made the active and inactive calls. Unless noted, the rule behind the calls is not given here.

Experiments:
[1] = resazurin metabolic signal in HepG2 cells – cell-based, resazurin fluorescence, 24 h, PK04 Diversity Set, profiling panel (AID 1172); settings: HepG2 viability, higher = more signal; note: test concentration not given here
[2] = budding yeast growth changes without added modifier – OD600, strain BY4716, 24 h, basal condition, primary screen (AID 1173); settings: S. cerevisiae BY4716 growth, OD600, 24 h; higher = more signal, called active from +8 up or from −8 down
[3] = viability profiling in MM1S myeloma cells – cell-based, resazurin fluorescence, basal, 24 h, PK04 Diversity Set, profiling panel (AID 1174); settings: higher = more signal, called active from +8 up or from −8 down;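 note: MM1S multiple myeloma cell line; test concentration not given here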
[4] = molecular target: Dihydroorotate dehydrogenase (quinone), mitochondrial (Plasmodium falciparum (isolate 3D7)) (UniProt Q08210); experiment: inhibition of P. falciparum DHODH – biochemical, C-terminal His tag, absorbance 600 nm, primary screen (AID 1175); settings: PfDHODH enzyme, DCIP absorbance 600 nm; higher = more signal, called active from +8 up or from −8 down;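 note: recombinant parasite enzyme with a five histidine tag at its C terminus; test concentration not given here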
Dihydroorotate dehydrogenase (quinone), mitochondrial (Plasmodium falciparum (isolate 3D7)), sequence (Q08210 whole entry, looked up): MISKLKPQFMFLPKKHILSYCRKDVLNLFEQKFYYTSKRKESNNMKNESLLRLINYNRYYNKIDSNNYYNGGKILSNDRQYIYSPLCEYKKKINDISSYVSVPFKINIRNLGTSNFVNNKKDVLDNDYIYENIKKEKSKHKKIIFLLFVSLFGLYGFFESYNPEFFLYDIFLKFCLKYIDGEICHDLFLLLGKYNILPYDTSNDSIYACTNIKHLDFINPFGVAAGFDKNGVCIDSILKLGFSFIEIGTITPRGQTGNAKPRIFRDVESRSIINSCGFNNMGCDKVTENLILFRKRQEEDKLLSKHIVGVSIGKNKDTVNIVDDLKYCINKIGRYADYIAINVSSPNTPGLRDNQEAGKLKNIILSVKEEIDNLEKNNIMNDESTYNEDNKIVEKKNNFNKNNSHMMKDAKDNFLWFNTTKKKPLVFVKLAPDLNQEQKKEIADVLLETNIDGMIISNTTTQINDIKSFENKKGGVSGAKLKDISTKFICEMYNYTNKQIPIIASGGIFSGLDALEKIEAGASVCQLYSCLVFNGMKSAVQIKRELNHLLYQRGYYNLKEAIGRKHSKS

[5] = inhibition of PAO1 biofilm formation – strain PAO1, LB-PBS medium, absorbance 600 nm, primary screen (AID 1176); note: test concentration not given here; settings: P. aeruginosa PAO1 growth/biofilm, A600, 12 h; higher = more signal
[6] = growth modulation of vineyard yeast isolate – strain RM11-1a, OD600, basal, 24 h, primary screen (AID 1177);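 note: cultures grown under basal conditions with no added stressor; test concentration not given here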; settings: S. cerevisiae RM11-1a growth, OD600, 24 h; higher = more signal, called active from +8 up or from −8 down
[7] = growth of efflux-deficient E. coli DRC39 – strain DRC39, OD650, 24 h, E. coli filamentation inducers, primary screen (AID 1178);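 note: growth measured as culture turbidity by optical density at 650 nm; test concentration not given here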; settings: E. coli DRC39 acrAB, higher = more signal, called active from +8 up or from −8 down
[8] = growth of efflux-deficient E. coli DRC39 – strain DRC39, OD650, 48 h, E. coli filamentation inducers, primary screen (AID 1179);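 note: screen aims at cell division blockers that make cells filament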; settings: E. coli DRC39 delta-acrAB growth, higher = more signal, called active from +8 up or from −8 down
[9] = viability profiling in RPMI8226 myeloma cells – cell-based, resazurin fluorescence, basal, 24 h, PK04 Diversity Set, profiling panel (AID 1180); settings: higher = more signal;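 note: RPMI8826 multiple myeloma cell line at 5000 cells per well; test concentration not given here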
[10] = molecular target: E3 ubiquitin-protein ligase XIAP (Homo sapiens) (UniProt P98170); experiment: small molecules binding XIAP protein – biophysical, small-molecule microarray, fluorescence 635 nm, primary screen (AID 1181); settings: higher = more signal;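 note: score merges 667 nm emission and signal to noise over triplicate slides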
E3 ubiquitin-protein ligase XIAP (Homo sapiens), sequence (P98170 whole entry, looked up): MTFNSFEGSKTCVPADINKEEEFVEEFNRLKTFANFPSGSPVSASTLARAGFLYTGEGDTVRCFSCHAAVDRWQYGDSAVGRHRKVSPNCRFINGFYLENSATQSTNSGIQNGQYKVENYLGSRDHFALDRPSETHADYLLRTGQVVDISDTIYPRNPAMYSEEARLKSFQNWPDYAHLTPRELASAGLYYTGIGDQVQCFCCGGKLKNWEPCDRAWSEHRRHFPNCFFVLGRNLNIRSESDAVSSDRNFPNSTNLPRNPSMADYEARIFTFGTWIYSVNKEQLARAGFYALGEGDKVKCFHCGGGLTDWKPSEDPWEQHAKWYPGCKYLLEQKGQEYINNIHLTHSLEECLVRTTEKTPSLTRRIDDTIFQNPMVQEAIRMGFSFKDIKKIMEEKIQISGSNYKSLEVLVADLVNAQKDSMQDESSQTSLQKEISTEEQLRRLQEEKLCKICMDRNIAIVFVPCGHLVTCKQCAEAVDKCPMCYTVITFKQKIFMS

Row | Structure (SMILES) | z-score [1] | z-score [2] | z-score [3] | composite z-score [4] | z-score [5] | z-score [6] | z-score [7] | z-score [8] | z-score [9] | composite z-score [10]
1 | CC(C)(C)OC(=O)COc1cccc(C(=O)CCN2CCOCC2)c1 | 0.454 | -10.3 (active) | -0.971 (inactive) | -3.31 (inactive) | -1.03 (inactive) | -0.616 (inactive) | 0.215 (inactive) | 0.0359 (inactive) | -3.51 | -0.203
2 | O=C1C2C=CC(C(O)C3CC=CCC3)N(Nc3ccccc3)C2C(=O)N1c1ccccc1 (stereo not given) | -0.868 | -1.22 (inactive) | -1.57 (inactive) | -0.558 (inactive) | 1.18 (inactive) | -0.197 (inactive) | -0.572 (inactive) | -0.658 (inactive) | -1.12 | 0.251
3 | CC(=O)NCCCC[C@@H]1NC(=O)[C@@H]2C[C@H](C(=O)NCCCCCN)[C@H](c3cccc(OCCO)c3)N2C1=O | 0.619 | -0.659 (inactive) | 0.427 (inactive) | -0.585 (inactive) | 0.392 (inactive) | -1.42 (inactive) | 1.03 (inactive) | 1.9 (inactive) | 0.0926 | 0.087
4 | O=C1NC(=O)C2C1C=CC(C(O)c1ccco1)N2Nc1ccc(Cl)cc1Cl (stereo not given) | -2.04 | -17 (active) | -1.41 (inactive) | 0.893 (inactive) | 0.711 (inactive) | -5.34 (inactive) | -0.725 (inactive) | -1.86 (inactive) | -1.28 | 0.257
5 | CO[C@H]1O[C@H](CO)[C@@H](OC(=O)Nc2ccccc2)[C@H](OC(=O)c2cc3ccccc3[nH]2)[C@H]1OC(=O)c1cc2ccccc2[nH]1 | -1.09 | -0.388 (inactive) | -1.59 (inactive) | -0.49 (inactive) | 0.125 (inactive) | -0.643 (inactive) | 1.54 (inactive) | 1.45 (inactive) | -1.64 | 0.246
6 | [N-]=[N+]=NCc1ccccc1[C@@H]1OC(c2ccc(OCCCO)cc2)=N[C@]1(CCS(=O)(=O)c1ccccc1)C(=O)O | -0.274 | -0.577 (inactive) | -0.906 (inactive) | 0.456 (inactive) | -0.0583 (inactive) | 0.275 (inactive) | -0.447 (inactive) | 0.0549 (inactive) | -1.4 | 0.0537
7 | COc1ccc([Si](C)(C)[C@@H]2[C@@H](CC(=O)N3Cc4ccccc4C[C@H]3CO)O[C@]3(C(=O)N(Cc4ccc(N5C(=O)c6cccc7cccc5c67)cc4)c4ccccc43)[C@H]2C)cc1 | -0.542 | -0.551 (inactive) | -0.717 (inactive) | -2.41 (inactive) | 1 (inactive) | 1.15 (inactive) | 0.384 (inactive) | 0.403 (inactive) | -0.221 | -0.0773
8 | CC(C)N1C(=O)C[C@@](C(=O)O)(c2ccc([N+](=O)[O-])cc2)[C@H]1c1ccc(CO)cc1 | -0.847 | -0.717 (inactive) | 0.305 (inactive) | -1.24 (inactive) | 0.0309 (inactive) | 0.196 (inactive) | 0.732 (inactive) | 0.684 (inactive) | 0.191 | -0.169
9 | O=C1O[C@@H](c2ccccc2)[C@@H](c2ccccc2)N2[C@@H](c3ccc(O)cc3)[C@]3(C(=O)Nc4ccc(C#CCCO)cc43)[C@@H](C(=O)N3CCN(c4ncccn4)CC3)[C@H]12 | 1.13 | 1.94 (inactive) | 0.609 (inactive) | 0.378 (inactive) | 1.77 (inactive) | 2.96 (inactive) | 1.08 (inactive) | 0.602 (inactive) | 0.509 | -0.197
10 | C=CCC(OC(C)=O)[C@@H]1[C@@H](N(Cc2cccc3ccccc23)C(=O)Cc2ccc(OC)cc2)c2cc(OCCCO)ccc2N1C(=O)c1ccc(-c2ccccc2)cc1 (stereo not given in full) | -0.433 | 0.376 (inactive) | 0.551 (inactive) | -0.547 (inactive) | -0.121 (inactive) | -0.352 (inactive) | 0.144 (inactive) | -0.165 (inactive) | 0.0598 | -0.224
11 | Cc1ccc(F)cc1S(=O)(=O)N[C@@H]1CCN(Cc2ccc(Br)cc2)C1 | -0.281 | -11.9 (active) | 0.611 (inactive) | -0.573 (inactive) | -0.73 (inactive) | -0.184 (inactive) | 1.13 (inactive) | -0.795 (inactive) | 0.264 | -0.17
12 | CC(C)[Si]1(C(C)C)OCc2cc(-c3ccc(-c4ccc(Cl)c(Cl)c4)o3)nc(-c3ccccc3)c21 | 0.374 | -0.981 (inactive) | 0.797 (inactive) | 0.107 (inactive) | 0.374 (inactive) | -0.219 (inactive) | -0.28 (inactive) | -0.725 (inactive) | 0.311 | -0.031
13 | COc1cccc(C)c1NC(=O)O[C@H]1[C@H](OC(=O)Nc2ccc3c(c2)OCO3)[C@@H](OC(=O)Nc2ccc3c(c2)OCO3)[C@@H](OC)O[C@@H]1CO | -0.808 | 1.21 (inactive) | -1.06 (inactive) | -0.191 (inactive) | 3.29 (inactive) | 2.4 (inactive) | 1.5 (inactive) | -0.1 (inactive) | -0.939 | 0.196
14 | Cc1ccc(NN2C(C(O)c3c(F)cccc3Cl)C=CC3C(=O)N(C4CCCCC4)C(=O)C32)cc1 (stereo not given) | 0.703 | -0.074 (inactive) | 0.0812 (inactive) | -1.12 (inactive) | 1.47 (inactive) | -0.717 (inactive) | -0.452 (inactive) | 0.432 (inactive) | 0.262 | 0.122
15 | C=C(COC)/C(=C/C[C@H](OC(=O)c1ccncc1)c1ccc(CO)o1)c1cnc2ccccc2c1 | -0.338 | 0.107 (inactive) | -0.117 (inactive) | -7.5 (inactive) | 0.449 (inactive) | 0.158 (inactive) | -0.305 (inactive) | -0.343 (inactive) | 0.0987 | -0.121
16 | CCCCCCCCCCC(O)C1C=CC2C(=O)N(c3ccccc3)C(=O)C2N1Nc1ccc(C#N)cc1 (stereo not given) | -2.08 | 1.18 (inactive) | -0.653 (inactive) | 0.481 (inactive) | 0.571 (inactive) | 1.25 (inactive) | -0.275 (inactive) | 0.598 (inactive) | -2.09 | 1.38
17 | O=C1C[C@]2(c3ccc([N+](=O)[O-])cc3)C(=O)N(C3CC3)c3cc(CO)ccc3[C@H]2N1CC12CC3CC(CC(C3)C1)C2 | -0.742 | 0.359 (inactive) | -0.118 (inactive) | -3.84 (inactive) | 0.677 (inactive) | 0.866 (inactive) | -0.292 (inactive) | -0.616 (inactive) | 0.0683 | -0.158
18 | CCOC(=O)C[C@H]1[C@H](OC(=O)c2ccc(C(=O)c3ccccc3)cc2)[C@@H](NC(=O)CC(C)C)c2cc(OCCCO)ccc2N1C(=O)c1ccccc1 | -0.358 | 0.325 (inactive) | 0.0303 (inactive) | -0.235 (inactive) | 0.714 (inactive) | -0.0649 (inactive) | -0.794 (inactive) | -0.717 (inactive) | -0.281 | -0.0773
19 | CCCCC(CC)C(O)C1C=CC2C(=O)N(C)C(=O)C2N1Nc1ccccc1 (stereo not given) | -0.339 | -0.027 (inactive) | -0.916 (inactive) | -0.206 (inactive) | 0.723 (inactive) | 0.468 (inactive) | -0.861 (inactive) | -0.389 (inactive) | -0.97 | 0.0297
20 | [N-]=[N+]=Nc1ccccc1[C@@H]1OC(c2ccc(OCCCO)cc2)=N[C@]1(Cc1ccccc1)C(=O)N1CCCCC1 | -0.819 | -0.592 (inactive) | -3.26 (inactive) | -0.128 (inactive) | 0.109 (inactive) | 1.08 (inactive) | 0.241 (inactive) | 0.174 (inactive) | -3.5 | 0.0512
21 | CN(C)c1ccc(C(O)C2C=CC3C(=O)NC(=O)C3N2Nc2ccccn2)cc1 (stereo not given) | -0.8 | 1.03 (inactive) | -1.21 (inactive) | 0.957 (inactive) | 0.503 (inactive) | 0.489 (inactive) | -0.738 (inactive) | 0.0674 (inactive) | -1.79 | 0.0726
22 | COC(=O)C1(CC(C)C)C=C2C(=C(c3ccccc3)C(=O)C2C)CN1 (stereo not given) | -1.21 | 0.397 (inactive) | -2.14 (inactive) | -1.58 (inactive) | 0.647 (inactive) | 0.168 (inactive) | -0.33 (inactive) | 0.208 (inactive) | -1.27 | -0.0133
23 | CCCCNC(=O)c1ccc(C#CC(C)(C)C)c(OC(C)=O)c1 | 0.111 | -2.59 (inactive) | 0.611 (inactive) | -1.14 (inactive) | -0.517 (inactive) | 0.516 (inactive) | 1.27 (inactive) | 0.256 (inactive) | 0.116 | -0.283
24 | COC(=O)C/C=C/C[C@]1(O)C(=O)N(C)c2ccccc21 | 0.197 | -1.81 (inactive) | 0.913 (inactive) | -0.429 (inactive) | 0.732 (inactive) | -2.6 (inactive) | 2.38 (inactive) | 0.875 (inactive) | 0.547 | -0.0861
